# In the supplement of paper PMC12282887:
# ± gives the standard deviation of the averaged measurements.
# Key:
# Assay in all cases: promoter activity interaction Z-score (Lux/OD deviation from empty-vector control); higher = stronger promoter induction by the compound
# [1] = test system: E. coli BW25113 acrABp lux reporter
# Procedure, shortened: (§1)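 Reporter strains of E. coli BW25113 grew at 37°C in 40 µl LB Lennox in 384-well plates. Readings of OD600 and luminescence were taken every 30 min over 12 h, integrated over 0–8 h (wild type) or 1–9 h (deletion strains), and wells below 10% of the median growth value were excluded. Scores are Z-transformed residuals of growth-normalised luminescence from a fit against a control.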
# [2] = test system: E. coli BW25113 marRABp lux reporter
# Procedure, shortened: as §1
# [3] = test system: E. coli BW25113 micFp lux reporter
# Procedure, shortened: as §1
# [4] = test system: E. coli BW25113 ompFp lux reporter
# Procedure, shortened: as §1
# [5] = test system: E. coli BW25113 robp lux reporter
# Procedure, shortened: as §1
# [6] = test system: E. coli BW25113 soxSp lux reporter
# Procedure, shortened: as §1
# [7] = test system: E. coli BW25113 tolCp lux reporter
# Procedure, shortened: as §1
# [8] = 0.0045 µg/ml, genetic background: wild type
# [9] = 0.0045 µg/ml, genetic background: ΔmarA
# [10] = 0.0045 µg/ml, genetic background: Δrob
# [11] = 0.0045 µg/ml, genetic background: ΔsoxS
# [12] = 0.009 µg/ml, genetic background: wild type
# [13] = 0.009 µg/ml, genetic background: ΔmarA
# [14] = 0.009 µg/ml, genetic background: Δrob
# [15] = 0.009 µg/ml, genetic background: ΔsoxS
# [16] = 0.62 µg/ml, genetic background: wild type
# [17] = 0.62 µg/ml, genetic background: ΔmarA
# [18] = 0.62 µg/ml, genetic background: Δrob
# [19] = 0.62 µg/ml, genetic background: ΔsoxS
# [20] = 1.2 µg/ml, genetic background: wild type
# [21] = 2.5 µg/ml, genetic background: wild type
compound,measurement,setting,value
C[C@H]1COc2c(N3CCN(C)CC3)c(F)cc3c(=O)c(C(=O)O)cn1c23 [Levofloxacin],promoter activity interaction Z-score,[1]; [8],0.161 ± 0.16
same,promoter activity interaction Z-score,[1]; [9],1.19 ± 0.57
same,promoter activity interaction Z-score,[1]; [10],0.765 ± 0.3
same,promoter activity interaction Z-score,[1]; [11],0.13 ± 0.43
same,promoter activity interaction Z-score,[1]; [12],1.49 ± 0.47
same,promoter activity interaction Z-score,[1]; [13],3.65 ± 2.5
same,promoter activity interaction Z-score,[1]; [14],3
same,promoter activity interaction Z-score,[1]; [15],0.933 ± 0.088
same,promoter activity interaction Z-score,[2]; [8],0.0777 ± 0.09
same,promoter activity interaction Z-score,[2]; [9],0.886 ± 0.81
same,promoter activity interaction Z-score,[2]; [10],0.457 ± 0.39
same,promoter activity interaction Z-score,[2]; [11],0.129 ± 0.058
same,promoter activity interaction Z-score,[2]; [12],1.81 ± 0.43
same,promoter activity interaction Z-score,[2]; [14],2.37
same,promoter activity interaction Z-score,[2]; [15],1.61 ± 0.18
same,promoter activity interaction Z-score,[3]; [8],-0.267 ± 0.3
same,promoter activity interaction Z-score,[3]; [9],0.407 ± 0.14
same,promoter activity interaction Z-score,[3]; [10],0.249 ± 0.18
same,promoter activity interaction Z-score,[3]; [11],0.076 ± 0.062
same,promoter activity interaction Z-score,[3]; [12],0.268 ± 0.26
same,promoter activity interaction Z-score,[3]; [13],0.154 ± 0.1
same,promoter activity interaction Z-score,[3]; [14],-0.048
same,promoter activity interaction Z-score,[3]; [15],0.58 ± 0.097
same,promoter activity interaction Z-score,[4]; [8],0.0942 ± 0.084
same,promoter activity interaction Z-score,[4]; [9],0.337 ± 0.47
same,promoter activity interaction Z-score,[4]; [10],0.283 ± 0.32
same,promoter activity interaction Z-score,[4]; [11],0.00971 ± 0.41
same,promoter activity interaction Z-score,[4]; [12],0.729 ± 0.33
same,promoter activity interaction Z-score,[4]; [13],1.02 ± 1.5
same,promoter activity interaction Z-score,[4]; [15],2.15 ± 2.1
same,promoter activity interaction Z-score,[5]; [8],0.859 ± 0.36
same,promoter activity interaction Z-score,[5]; [9],0.95 ± 0.41
same,promoter activity interaction Z-score,[5]; [10],-0.178 ± 0.062
same,promoter activity interaction Z-score,[5]; [11],0.248 ± 0.29
same,promoter activity interaction Z-score,[5]; [12],-0.182 ± 0.079
same,promoter activity interaction Z-score,[5]; [13],0.841 ± 0.84
same,promoter activity interaction Z-score,[5]; [14],0.348
same,promoter activity interaction Z-score,[5]; [15],-0.154 ± 1.2
same,promoter activity interaction Z-score,[6]; [8],-0.114 ± 0.024
same,promoter activity interaction Z-score,[6]; [9],0.133 ± 0.013
same,promoter activity interaction Z-score,[6]; [10],-0.071 ± 0.15
same,promoter activity interaction Z-score,[6]; [11],0.197 ± 0.43
same,promoter activity interaction Z-score,[6]; [12],0.185 ± 0.047
same,promoter activity interaction Z-score,[6]; [13],0.0863 ± 0.079
same,promoter activity interaction Z-score,[6]; [14],-0.0469 ± 0.15
same,promoter activity interaction Z-score,[6]; [15],2.32 ± 0.6
same,promoter activity interaction Z-score,[7]; [8],-0.228 ± 1.2
same,promoter activity interaction Z-score,[7]; [9],0.741 ± 0.18
same,promoter activity interaction Z-score,[7]; [10],-0.128 ± 1
same,promoter activity interaction Z-score,[7]; [11],-0.647 ± 0.99
same,promoter activity interaction Z-score,[7]; [12],0.287 ± 1
same,promoter activity interaction Z-score,[7]; [13],0.606
same,promoter activity interaction Z-score,[7]; [14],-0.887
same,promoter activity interaction Z-score,[7]; [15],2.55 ± 1.9
CC(=O)C(NC(=O)C(C)C(O)C(C)NC(=O)C(NC(=O)c1nc(C(CC(N)=O)NCC(N)C(N)=O)nc(N)c1C)C(O[C@@H]1O[C@@H](CO)[C@@H](O)[C@H](O)[C@]1(C)O[C@@H]1OC(CO)[C@H](O)[C@](O)(C(N)=O)[C@H]1O)c1cnc[nH]1)C(=O)NCCC1=NC(c2nc(C(N)=O)cs2)CS1 (some centres not stated) [Phleomycin],promoter activity interaction Z-score,[1]; [16],1.07 ± 0.23
same,promoter activity interaction Z-score,[1]; [17],-0.273 ± 0.32
same,promoter activity interaction Z-score,[1]; [18],1.04
same,promoter activity interaction Z-score,[1]; [19],0.298 ± 1.3
same,promoter activity interaction Z-score,[1]; [20],2.12
same,promoter activity interaction Z-score,[2]; [16],1.05 ± 0.22
same,promoter activity interaction Z-score,[2]; [17],2.57
same,promoter activity interaction Z-score,[2]; [18],1.98
same,promoter activity interaction Z-score,[2]; [19],1.57
same,promoter activity interaction Z-score,[2]; [20],2.71 ± 0.25
same,promoter activity interaction Z-score,[3]; [16],-0.476 ± 0.019
same,promoter activity interaction Z-score,[3]; [17],-0.254 ± 0.023
same,promoter activity interaction Z-score,[3]; [18],-0.0516 ± 0.18
same,promoter activity interaction Z-score,[3]; [19],-0.651 ± 0.16
same,promoter activity interaction Z-score,[3]; [20],-1.14 ± 0.14
same,promoter activity interaction Z-score,[3]; [21],-0.981 ± 0.31
same,promoter activity interaction Z-score,[4]; [16],1.83 ± 0.41
same,promoter activity interaction Z-score,[4]; [17],0.799 ± 2
same,promoter activity interaction Z-score,[4]; [18],-0.998
same,promoter activity interaction Z-score,[4]; [19],1.46 ± 2.8
same,promoter activity interaction Z-score,[4]; [20],-0.554
same,promoter activity interaction Z-score,[5]; [16],-0.5306 ± 0.0049
same,promoter activity interaction Z-score,[5]; [17],-0.313 ± 0.067
same,promoter activity interaction Z-score,[5]; [18],-1.12
same,promoter activity interaction Z-score,[5]; [19],-0.519 ± 0.41
same,promoter activity interaction Z-score,[5]; [20],-0.94 ± 0.28
same,promoter activity interaction Z-score,[6]; [16],0.286 ± 0.032
same,promoter activity interaction Z-score,[6]; [17],-0.0997 ± 0.0027
same,promoter activity interaction Z-score,[6]; [18],-0.106 ± 0.024
same,promoter activity interaction Z-score,[6]; [19],3.11 ± 2.5
same,promoter activity interaction Z-score,[6]; [20],-0.481 ± 0.012
same,promoter activity interaction Z-score,[6]; [21],-0.666 ± 0.31
same,promoter activity interaction Z-score,[7]; [16],-0.425 ± 0.84
same,promoter activity interaction Z-score,[7]; [17],-0.832 ± 0.55
same,promoter activity interaction Z-score,[7]; [18],-0.362 ± 0.33
same,promoter activity interaction Z-score,[7]; [19],0.481 ± 0.63
same,promoter activity interaction Z-score,[7]; [20],-0.433 ± 0.62
same,promoter activity interaction Z-score,[7]; [21],-1.33 ± 1.2
